Compounds without any hit were thinned out: in the full panel of roughly 83,000, 20% have a hit.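 Cells were grown in 96-well plates and exposed to the test compound at a single concentration for 48 hours; results are reported as percent growth, with values below 10 considered active.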 Unmarked numbers belong to inactive results. Activity calls are given as the source filed them.

Drawing on PubChem BioAssay (NCI), this text covers growth for 14 compounds.

Some test systems named below: RPMI-8226 leukemia; OVCAR-8 ovarian; OVCAR-5 ovarian; OVCAR-4 ovarian; IGROV1 ovarian; OVCAR-3 ovarian; HS 578T breast; NCI/ADR-RES ovarian; T-47D breast.
Assay in all cases: NCI-60 one-dose screen, 48 h (100 = growth as untreated, 0 = no growth, -100 = all killed)
What all share (details): 10 µM unless noted

As to `O=C(/C=C/c1ccccc1)c1ccc(Nc2nc(NCCO)nc(Nc3ccc(Cl)cc3)n2)cc1`, the growth with RPMI-8226 leukemia is 9.69% (active); in the assay with OVCAR-8 ovarian, 89.1%; with OVCAR-5 ovarian it was 97.7%; in the assay with OVCAR-4 ovarian it was 73.4%; in the assay on IGROV1 ovarian, 97.3%; with OVCAR-3 ovarian, 59.9%. Besides, the values for the growth in the assay with HS 578T breast, with NCI/ADR-RES ovarian and with T-47D breast were 93.1%, 91.7% and 62.7%, respectively.
On to `COc1cc(/C=C2\CN(S(=O)(=O)c3ccccc3)C/C(=C\c3cc(CN4CCCC4)c(O)c(OC)c3)C2=O)cc(CN2CCCC2)c1O`, for which the growth was -13.3% (active) in the assay with RPMI-8226 leukemia; 19.2% with OVCAR-8 ovarian; -9.14% (active) in the assay on OVCAR-5 ovarian; 34.8% in the assay with OVCAR-4 ovarian; -27.6% (active) in the assay on IGROV1 ovarian; 11.1% in the assay with OVCAR-3 ovarian. For the same compound, the values for the growth in the assay on HS 578T breast, in the assay with NCI/ADR-RES ovarian and in the assay on T-47D breast were 33.6%, 92.7% and 32.3%, respectively.
On to `O=C1/C(=C/c2ccc(O)cc2)COc2ccc(O)c(O)c21`, for which the growth was -6.76% (active) with RPMI-8226 leukemia; 17.6% in the assay with OVCAR-8 ovarian; 43.7% in the assay with OVCAR-5 ovarian; 43.7% with OVCAR-4 ovarian; 8.79% (active) in the assay with IGROV1 ovarian; -8.96% (active) in the assay with OVCAR-3 ovarian. The growth in the assay with HS 578T breast is 47.4%; in the assay on NCI/ADR-RES ovarian, 27.2%; in the assay with T-47D breast, 11.8%.
Consider `O=C(c1nc2ccccc2[nH]1)C1C(c2cccc([N+](=O)[O-])c2)C2CC3CCCCC3N2[C@@]12C(=O)Nc1cc(Cl)ccc12` (stereo partly specified), for which the growth in the assay with RPMI-8226 leukemia was 7.96% (active); in the assay on OVCAR-8 ovarian, 45.1%; in the assay with OVCAR-5 ovarian, 32%; in the assay on OVCAR-4 ovarian it was 27.5%; in the assay on IGROV1 ovarian, 10.3%; in the assay on OVCAR-3 ovarian, 45.5%. For the same compound, the growth in the assay with HS 578T breast is 33.6%; in the assay with NCI/ADR-RES ovarian, 39.7%; with T-47D breast, 38.4%.
With `Cc1cc2c(c(C)c1Cl)C(=O)/C(=C/c1cccc([N+](=O)[O-])c1)O2`, the growth is 108% in the assay on RPMI-8226 leukemia; 94.4% in the assay on OVCAR-8 ovarian; 100% in the assay on OVCAR-5 ovarian; 86.5% in the assay with OVCAR-4 ovarian; 96.6% in the assay with IGROV1 ovarian; 107% in the assay on OVCAR-3 ovarian. Further, the growth was 95.8% in the assay on HS 578T breast, 101% in the assay on NCI/ADR-RES ovarian and 98.4% with T-47D breast.
For `COc1ccc(Cn2cc(Cn3c(=O)c(-c4nc5ccccc5[nH]4)cc4ccccc43)nn2)c(OC)c1OC`, the growth in the assay with RPMI-8226 leukemia was 16.1%; in the assay with OVCAR-8 ovarian, 23.9%; in the assay on OVCAR-5 ovarian it was 19.1%; in the assay on OVCAR-4 ovarian it was 0.605% (active); in the assay on IGROV1 ovarian, 27%; with OVCAR-3 ovarian it was -32.5% (active). The growth in the assay with HS 578T breast was -9.86% (active); with NCI/ADR-RES ovarian it was -2.32% (active); in the assay on T-47D breast, 29.7%.
Consider `CCN1C(=O)N(CC)C2C1NN=c1s/c(=C3\C(=O)N(CC(C)(C)C)c4ccccc43)c(=O)n12` (stereo unspecified), for which the growth is 36.7% with RPMI-8226 leukemia; 32.7% with OVCAR-8 ovarian; 51.1% with OVCAR-5 ovarian; 27.6% in the assay with OVCAR-4 ovarian; 24.1% in the assay with IGROV1 ovarian; -18.4% (active) in the assay with OVCAR-3 ovarian. The growth was 18.9% in the assay with HS 578T breast, 11.3% with NCI/ADR-RES ovarian and 58.1% with T-47D breast.
For the compound `Brc1ccc(Oc2ccc(Nc3ncnc4onc(-c5ccccc5)c34)cc2)cc1`, the growth was 90.3% with RPMI-8226 leukemia; 97.8% in the assay with OVCAR-8 ovarian; 105% in the assay on OVCAR-5 ovarian; 88.2% in the assay with OVCAR-4 ovarian; 96.5% in the assay with IGROV1 ovarian; 119% in the assay on OVCAR-3 ovarian. For the same compound, the growth in the assay on HS 578T breast is 96.8%; in the assay with NCI/ADR-RES ovarian it was 94.1%; with T-47D breast, 77.8%.
For `COc1cc(/C=C2\Oc3cc(OCCCN4CCCC4)ccc3C2=O)cc(OC)c1`, the growth in the assay on RPMI-8226 leukemia is 49.4%; with OVCAR-8 ovarian, 56.4%; in the assay with OVCAR-5 ovarian, 89.4%; in the assay on OVCAR-4 ovarian, 75.2%; in the assay on IGROV1 ovarian it was 51%; in the assay on OVCAR-3 ovarian, -34.6% (active). The growth in the assay with HS 578T breast is 70.2%; with NCI/ADR-RES ovarian, 80.8%; in the assay with T-47D breast, 88.8%.
As to `Nc1nc(-c2ccccc2Br)nn1-c1nc2ccccc2s1`, the growth is 102% in the assay on RPMI-8226 leukemia; 97.6% in the assay on OVCAR-8 ovarian; 98% with OVCAR-5 ovarian; 101% in the assay on OVCAR-4 ovarian; 101% in the assay on IGROV1 ovarian; 108% in the assay with OVCAR-3 ovarian. In addition, the values for the growth with HS 578T breast, in the assay with NCI/ADR-RES ovarian and with T-47D breast were 104%, 105% and 105%, respectively.
In the case of `O=C(N=Nc1c(O)[nH]c2ccccc12)c1oc2ccccc2c1CN1CCN(c2ccccc2)CC1`, the growth is 7.75% (active) with RPMI-8226 leukemia; 6.9% (active) with OVCAR-8 ovarian; 3.76% (active) with OVCAR-5 ovarian; -79% (active) with OVCAR-4 ovarian; -5.86% (active) in the assay with IGROV1 ovarian; -69.9% (active) in the assay on OVCAR-3 ovarian. Also, the growth in the assay on HS 578T breast was 27.3%; in the assay on NCI/ADR-RES ovarian it was -34.9% (active); in the assay on T-47D breast it was -17.7% (active).
For `O=c1c2cc(F)ccc2sc2c(NCCN3CCCC3)nc3ccccc3c12`, the growth was 33.9% with RPMI-8226 leukemia; 63% with OVCAR-8 ovarian; 72.1% with OVCAR-5 ovarian; 54.2% in the assay on OVCAR-4 ovarian; 61.7% with IGROV1 ovarian; 48.8% in the assay on OVCAR-3 ovarian. The growth with HS 578T breast is 56.8%; with NCI/ADR-RES ovarian, 66.4%; in the assay with T-47D breast, 61.9%.
As to `Clc1ccc(Oc2ccc(Nc3ncnc4onc(-c5ccccc5)c34)cc2)c(Cl)c1`, the growth in the assay on RPMI-8226 leukemia was 90.8%; in the assay on OVCAR-8 ovarian it was 97.7%; with OVCAR-5 ovarian, 101%; with OVCAR-4 ovarian, 81.5%; in the assay with IGROV1 ovarian, 94.5%; with OVCAR-3 ovarian it was 109%. Further, the growth is 99.5% with HS 578T breast, 96.8% with NCI/ADR-RES ovarian and 83.5% in the assay on T-47D breast.
With `CC(C)c1ccc(S(=O)(=O)NC(=O)NC2CCCC2)cc1`, the growth in the assay with RPMI-8226 leukemia is 105%; in the assay on OVCAR-8 ovarian, 98.5%; in the assay on OVCAR-5 ovarian, 97.4%; in the assay with OVCAR-4 ovarian it was 97.2%; in the assay with IGROV1 ovarian it was 105%; with OVCAR-3 ovarian it was 110%. The values for the growth in the assay on HS 578T breast, with NCI/ADR-RES ovarian and with T-47D breast were 103%, 105% and 98.9%, respectively.
